# TDP1 cell noCPT: qHTS for Inhibitors of human tyrosyl-DNA phosphodiesterase 1 (TDP1): qHTS in cells in absence of CPT; DT40 Tdp1-/- hTDP1 cells, no CPT, ATP luminescence, 48 h; Potency, µM (titrated, usually from 46.2 µM), without a hit: at the top dose activity change, negative = growth inhibition, usual class: inhibitors; 420,000 tested, 15% active; AID 686978, 2013; further: potency means the concentration at half of the fitted maximal effect; nearly all actives have a fitted effect of over 55% in size
#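 Growth kinetics read by CellTiter-Glo luminescence after ≥48 hr at 37 °C. Cells: DT40 Tdp1-/- stably carrying human TDP1, 400 per well, compound exposure in the absence of CPT (DMSO vehicle).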
# HT1080NT lethal: kills 2HG-producing HT-1080-NT fibrosarcoma cells; HT-1080-NT fibrosarcoma viability, CellTiter-Glo ATP luminescence, 48 h; Potency, µM (titrated, usually from 46.1 µM), for the others: at the top dose activity, negative = less viability, hits mostly cytotoxic; 360,000 tested, 1.6% active; AID 686970;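 further: NT is the 2HG producing partner of a matched IDH1 knockdown line; potency means the concentration at half of the fitted maximal effect; 0% = DMSO-treated cells and -100% = media-only wells without cells; nearly all actives have a fitted effect of over 55% in size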
#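 HT-1080-NT fibrosarcoma cells (2HG-overproducing), 750 cells/well in RPMI with 5% FBS, dosed after 2 h and incubated 48 h at 37C. CellTiter-Glo luminescence normalized to DMSO and no-cell wells; concentration-response curves fitted and classed.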
# HT1080 IDH1KD tx: toxicity to HT-1080 IDH1 knockdown cells (counter line); HT-1080 IDH1 knockdown viability, ATP luminescence, 48 h; Potency, µM (titrated, usually from 46.1 µM), for the others: top-dose activity, negative = toxicity, actives largely listed as cytotoxic; 360,000 tested, 2% active;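 further: potency means the concentration at half of the fitted maximal effect; 0% = DMSO wells and -100% = cell-free medium wells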
#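 Knockdown cells (IDH1KD HT-1080) received compounds 2 h after plating at 750 cells/well and were kept 48 h at 37 °C in 5% FBS RPMI. A CellTiter-Glo luminescence read gave % activity for curve fitting.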
# IL1B secr inh: inflammasome signaling inhibition, IL-1 beta readout | THP-1 LPS/ATP IL-1B secretion, AlphaLISA, 16 h; stronger effect = lower value | activity change, % at 57.5 µM | 360,000 tested, 4.7% active | AID 743279; in the data active means activity change below about -50%; inconclusive means mostly about -30% to -49%
#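 THP-1 cells pretreated 1 hr with compounds (up to 57.5 uM final), then stimulated with LPS (250 ng/mL final) plus ATP (1.25 mM final); secreted IL-1B measured by AlphaLISA after 16 hr, decreased signal indicating inhibition.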
# ALOX12 inh: ALOX12 (human) lipoxygenase inhibition | 580,000 tested, 1.1% active | purified 12hLO, xylenol orange hydroperoxide absorbance | Potency, µM (doses to about 108 µM), without a hit: at the highest dose activity change, negative = inhibition, actives largely listed as inhibitors; further: potency means the concentration at half of the fitted maximal effect
# Target sequence (P18054 whole entry, looked up): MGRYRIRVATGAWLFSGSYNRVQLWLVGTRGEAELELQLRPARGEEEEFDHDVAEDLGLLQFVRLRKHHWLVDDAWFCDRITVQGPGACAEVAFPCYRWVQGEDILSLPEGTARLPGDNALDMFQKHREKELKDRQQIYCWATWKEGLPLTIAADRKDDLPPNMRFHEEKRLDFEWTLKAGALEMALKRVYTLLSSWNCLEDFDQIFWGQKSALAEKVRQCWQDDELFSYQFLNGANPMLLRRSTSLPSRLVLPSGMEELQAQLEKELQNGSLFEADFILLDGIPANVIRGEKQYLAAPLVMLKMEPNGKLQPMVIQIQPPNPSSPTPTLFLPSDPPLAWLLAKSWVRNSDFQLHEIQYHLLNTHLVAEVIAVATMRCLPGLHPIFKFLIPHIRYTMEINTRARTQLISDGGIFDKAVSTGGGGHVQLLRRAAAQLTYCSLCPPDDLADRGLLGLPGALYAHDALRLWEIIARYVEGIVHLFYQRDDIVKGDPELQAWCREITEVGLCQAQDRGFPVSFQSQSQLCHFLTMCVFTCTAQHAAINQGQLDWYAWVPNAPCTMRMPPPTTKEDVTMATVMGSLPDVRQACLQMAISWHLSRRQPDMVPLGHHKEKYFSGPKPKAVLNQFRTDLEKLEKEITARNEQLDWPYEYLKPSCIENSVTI
#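 Hydroperoxide product was detected by ferrous iron/xylenol orange as the 573 to 405 nm absorbance ratio. Arachidonic acid at 40 uM (final) was turned over for 30 min at room temperature by 150 nM human 12hLO, pH 7.0 Hepes buffer, after 15 min compound preincubation.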
# TDP1 cell CPT: growth inhibition of DT40 Tdp1-/-;hTDP1 cells with camptothecin (screen for TDP1 inhibitors); Potency, µM (series often up to 46.2 µM), for inactives: at the top dose activity change, negative = growth inhibition, most hits filed as inhibitors; 420,000 tested, 12% active; AID 686979; chicken DT40 Tdp1-/-;hTDP1 cells + 20 nM CPT, ATP luminescence, 48 h; further: potency means the concentration at half of the fitted maximal effect; nearly all actives have a fitted effect of over 55% in size
#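 Chicken DT40 Tdp1-/- cells stably complemented with human TDP1 were seeded at 400 cells/well in medium containing 20 nM camptothecin, exposed to pin-transferred compounds, and grown at 37 °C for at least 48 hr. Viability was read as ATP luminescence.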
# Numbers without * were called inactive; u = inconclusive; x = not tested or not shown; [ ] = dose if it differs, or a comment. Many of the other results were omitted from the sample, so hits are more common in it than they were. Unless noted, the call rests on the fitted dose curve; in most records, active means well fitted curve in the direction sought with a large enough effect; inconclusive means small, poorly fitted or top-dose-only effect, or another doubt; inactive means no such curve, though single readings can be large; an effect the other way counts as inactive or inconclusive. Unless noted, on the % scale 0 is the no-effect control and ±100 the full control effect.
SMILES,TDP1 cell noCPT,HT1080NT lethal,HT1080 IDH1KD tx,IL1B secr inh,ALOX12 inh,TDP1 cell CPT
Cc1onc(-c2ccccc2Cl)c1C(=O)Nc1nnc(-c2ccc(F)cc2)s1,-27%,-3%,-8%,6,18%,-4%
Cc1ccc(NC(=O)N2CCCCCC2)c(C)c1,-2%,7%,17%,-16,2%,-21%
CCCOc1ccc(/C=N/Nc2cc(N3CCOCC3)ncn2)c(O)c1,10µM*,u,3.7µM*,103,0%,u
COc1cc2c(c3c1c(=O)c1ccccc1n3C)C=CC(C)(C)O2,x,x,x,x,13%,x
COc1c(C)cc(C(=O)C2CCCN(C(=O)c3cc(C)n(C)n3)C2)cc1C (configuration not stated),u,-4%,-16%,26,-8%,u
CN(C)CCNc1ncnc2c1sc1nc(-c3ccccc3)c3c(c12)CCCC3,23µM*,10µM*,18µM*,-76*,u,u
CCCCCCn1c(=O)n2n(c1=O)[C@@H]1CN(S(=O)(=O)c3ccc(C)cc3)C[C@]1(O)[C@@H](OC(=O)NC1CC1)C2,16µM*,0%,5%,4,u,u
CC(C)CN(C(=O)COC(=O)/C=C/c1ccc(Cl)c(Cl)c1)c1c(N)n(Cc2ccccc2)c(=O)[nH]c1=O,u,1%,2%,u,-6%,u
c1ccc(-c2noc(-c3ccn4c(CN5CCN(c6ccccn6)CC5)nnc4c3)n2)cc1,x,x,x,x,61%,x
COc1ccc(-n2nc([N+](=O)[O-])c(=NCCc3ccc(C)cc3)n2O)cc1,u,5%,-2%,-27,2%,u
CN1C[C@@H](NS(=O)(=O)c2ccccc2)C[C@H]1c1nc(-c2ccccn2)no1,x,x,x,x,27%[176 µM],x
Cc1cc(C)nc(NC(=O)Nc2ccc(F)cc2)c1,x,x,x,x,9%,x
Cc1nc2c(OCc3ccc(C(F)(F)F)cc3)cccn2c1N(C)CC1CC1,23µM*,6.5µM*,u,-19,-24%,u
Cc1ccc(S(=O)(=O)CC(=O)Nc2nc(-c3ccccc3)cs2)cc1,21µM*,-25%,-24%,-14,0%,-18%
COc1ccc(NC(=O)C2Cc3c(-c4ccccc4Oc4ccccc4)ccnc3O2)cc1 (configuration not stated),u,0%,-23%,u,-45%,u
CC(=O)N(c1nc(C)c(C(=O)Nc2ccc3cc[nH]c3c2)s1)C1CC1,x,x,x,x,59%,x
Cn1c(=O)n(CCc2ccccc2)c(=O)c2c1nc1n2CCCN1Cc1ccccc1,13µM*,1%,-4%[9.24 µM],-18,130%,u
COc1cccc(C(=O)N2CCC(C3CCN(S(C)(=O)=O)CC3)C2)c1 (configuration not stated),x,x,x,x,33%,x
CCCS(=O)(=O)c1c(S(=O)(=O)CCC)c2ccc(C(N)=O)cn2c1C(=O)OC,14%,-4%,1%,-4,0%,-12%
O=S1(=O)c2c(F)cccc2O[C@@H](COCc2ccccc2)CN1CCc1ccc(F)cc1,u,-1%,4%,16,1%,u
CC(=O)N1CCc2c(sc(NC(=O)C3CC3)c2-c2nc3ccccc3s2)C1,15µM*,u,u,-84*,u,16µM*
Cc1nc2nc(C(F)(F)F)[nH]n2c(=O)c1Cc1ccccc1Cl,x,x,x,x,-32%,x
Clc1ccc2[nH]c3c(c2c1)CCc1cn[nH]c1-3,18µM*,u,u,-22,-17%,u
CCN1CCN(c2cc(C)c3cc(NC(=S)N4CCN(c5ccc(F)cc5)CC4)ccc3n2)CC1,u,16%,-7%,84,-1%,21µM*
O=[N+]([O-])c1ccc(N2CCCCCC2)c([N+](=O)[O-])c1,-24%,-2%,-4%,-9,u,-11%
CCNC(=S)/N=C(/Nc1ccc(OC)cc1)Nc1nc(C)cc(C)n1,21µM*,20%,16%,26,u,23µM*
